Source: PubChem BioAssay (National Center for Advancing Translational Sciences (NCATS))
The list is not random: actives were taken first. Their share in the collection is about 2.7%.
12-LOX inh: inhibitors of human 12S-lipoxygenase ALOX12; P18054; purified 12hLO, xylenol orange hydroperoxide absorbance; Potency, µM (series often up to 108 µM), actives largely listed as inhibitors; actives 1.1% (n = 580,000); AID 1671190
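Purified human 12hLO at 150 nM in 25 mM Hepes, 0.01% Triton X-100, pH 7.0, preincubated 15 min at room temperature with compound. Reaction started with 40 uM arachidonic acid, 30 min at room temperature. Hydroperoxide measured by Fe-xylenol orange, 573/405 nm absorbance ratio.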
Nrf2 ARE act: activators of Nrf2 (ARE) signaling; AREc32 ARE-luciferase reporter (MCF7-derived line), luminescence, 24 h; Potency, µM (series often up to 46.1 µM), hits mostly activators; actives 0.31% (n = 410,000); AID 624171; also: nearly all actives have a fitted effect of over 65% in size
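ARE activation measured as luciferase luminescence (Steady-Glo, 30 min RT) in AREc32_Fluc cells after 24 hr compound exposure at 37 deg C, 5% CO2; cells seeded overnight at 1000/well in OPTI-MEM, 5% FBS.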
Nrf2 inh: blocks Nrf2 signaling. Potency, µM (top dose mostly 46 µM), usual class: inhibitors. actives 2.1% (n = 360,000). AID 504444. A549 ARE-Fluc reporter, luciferase luminescence, 18-24 h; also: nearly all actives have a fitted effect of over 60% in size
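A549 ARE_Fluc cells (5000/well, 5% FBS OPTI-MEM) pre-incubated 2 h, then treated with compounds 18-24 h at 37C/5% CO2 in concentration-response. CellTiter-Fluor viability read first; BugLite luciferase luminescence after 15 min at room temperature gives Nrf2 activity.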
A549 viability: kills or reduces viability of A549 cells in Nrf2 counter-screen; A549 ARE-Fluc cells, CellTiter-Fluor viability, 18-24 h; Potency, µM (top dose mostly 46 µM), actives largely listed as inhibitors; actives 0.16% (n = 390,000); AID 504648
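A549 ARE-Fluc cells in 5% FBS OPTI-MEM, 5000 cells/well, rested 2 h then exposed to compounds in concentration-response for 18-24 h at 37 °C. Viability by CellTiter-Fluor fluorescence (Ex 405/Em 525) after 30 min; luciferase luminescence (BugLite, 15 min, RT) read afterwards.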
ERG Ets-DNA blk: inhibitors of human ERG Ets domain-DNA interaction; P11308; Potency, µM (highest dose often 76.9 µM), most hits filed as inhibitors; fluorescence polarization, His-ERG Ets domain / labelled DNA; actives 0.028% (n = 370,000); active = well fitted inhibition curve with a large enough effect in the polarisation, with a control signal flat; inconclusive = small, poorly fitted or top-dose-only effect, or effect the other way, or a change in a side signal; inactive = no such curve, though single readings can be large or run the other way; the % refers to the polarisation;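 also: polarization taken with two DNA probes labelled with fluorescein and Texas red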
Target sequence (P11308 whole entry, looked up, the tested form may be a part): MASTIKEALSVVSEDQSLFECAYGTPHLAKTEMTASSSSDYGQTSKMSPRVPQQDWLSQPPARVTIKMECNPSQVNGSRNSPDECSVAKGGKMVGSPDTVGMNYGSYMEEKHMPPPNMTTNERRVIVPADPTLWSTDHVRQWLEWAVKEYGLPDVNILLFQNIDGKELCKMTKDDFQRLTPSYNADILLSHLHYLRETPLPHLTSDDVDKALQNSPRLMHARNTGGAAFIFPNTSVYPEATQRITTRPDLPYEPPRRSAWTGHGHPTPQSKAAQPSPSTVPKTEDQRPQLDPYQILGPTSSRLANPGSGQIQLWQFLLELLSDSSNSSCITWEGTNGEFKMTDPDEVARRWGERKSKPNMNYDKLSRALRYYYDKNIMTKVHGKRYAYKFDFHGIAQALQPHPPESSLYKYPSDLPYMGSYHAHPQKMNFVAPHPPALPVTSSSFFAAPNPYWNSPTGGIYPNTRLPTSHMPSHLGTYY
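His-tagged ERG Ets domain (1 uM in the protein solution; 300mM KCl, 50mM Tris-HCl, 1mM EDTA, 1mM DTT, pH 7.5) received compound, then a probe mix of 5 nM fluorescein-DNA and 100nM Texas-615-DNA. Fluorescence polarization was read for both dyes.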
LDHA inh: blocks human lactate dehydrogenase A; purified LDHA, NADH/diaphorase-resazurin fluorescence; stronger effect = lower value; activity change, % (values are at about 110 or 230 µM); actives 0.15% (n = 480,000); AID 1347041; in the data active = activity change below about -30%; inconclusive = mostly about -25% to -30%
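Enzyme activity of human lactate dehydrogenase 5 (2 nM; 0.06 mM NADH, 0.2 mM pyruvate, 5 min, RT) is measured via a resazurin/diaphorase fluorescence readout of residual NADH.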
Each line names hits and unclear results; the compound was inactive in the other large screens. Unless noted, calls follow the shape of the dose curve; as a rule, active = well fitted curve in the direction sought with a large enough effect; inconclusive = small, poorly fitted or top-dose-only effect, or another doubt; inactive = no such curve, though single readings can be large; an effect the other way counts as inactive or inconclusive.

CCCc1cc(N2CCN(c3ccc(OC)cc3)CC2)n2cnnc2n1	Nrf2 inh 12µM
CC(C)(C)c1cc([N+](=O)[O-])cc(C(C)(C)C)c1O	Nrf2 inh 18µM, A549 viability inconclusive
CC(C)C1c2cccn2-c2ccccc2CN1C(=O)Nc1ccccc1F (stereo not drawn)	none (no result: Nrf2 ARE act, Nrf2 inh, A549 viability, ERG Ets-DNA blk)
COc1ccc(CN2CCN(c3ncnc4sc5c(c34)CCCC5)CC2)cc1F	Nrf2 inh 10µM
COc1ccc(CCNCc2ccc(SC)cc2)cc1	12-LOX inh inconclusive, Nrf2 inh inconclusive (no result: ERG Ets-DNA blk)
CCN1C2CCC1CN(C(=O)c1ccncc1)C2	none (no result: Nrf2 ARE act, Nrf2 inh, A549 viability, ERG Ets-DNA blk, LDHA inh)
COC(=O)C1=Nc2ccccc2/C1=C\c1c(O)n(-c2ccc(OC)cc2)c(=O)[nH]c1=O	12-LOX inh inconclusive, LDHA inh -43
C=CCN1C(=O)NC(=O)/C(=C\c2ccc(-c3ccccc3[N+](=O)[O-])o2)C1=O	12-LOX inh 35µM
COc1ccc(CCNCc2ccc(Cl)cc2)cc1	12-LOX inh 14µM (no result: Nrf2 ARE act, Nrf2 inh, A549 viability, ERG Ets-DNA blk)
C[n+]1ccc(-c2cc[n+](C)cc2)cc1	12-LOX inh inconclusive
COC(=O)C1=C(c2ccc(-c3ccccc3)c(F)c2)C[C@@H]2CC[C@H]1N2C(=O)NCCc1ccccc1	Nrf2 inh inconclusive, A549 viability inconclusive
O=C1NC(=S)NC(=O)C1Cc1ccccc1	12-LOX inh 28µM
CCOP(=O)(CCP(=O)(OCC)OCC)OCC.C[CH2][Sn]([Cl])([Cl])[CH2]C	12-LOX inh inconclusive, Nrf2 inh inconclusive, A549 viability 16µM
O=C/C=C/c1ccccc1	none
COC(=O)C1=Nc2ccccc2/C1=C\c1c(O)n(-c2ccc(Br)cc2)c(=O)[nH]c1=O	12-LOX inh 35µM, LDHA inh -67
Cc1ccccc1C(=O)Nc1sc2c(c1C(=O)O)CCC(C(C)(C)C)C2 (stereo not drawn)	Nrf2 inh 3.7µM
Cc1oc2cc(OCC(=O)N3CCN(C)CC3)ccc2c(=O)c1-c1ccccc1	12-LOX inh inconclusive (no result: Nrf2 ARE act, Nrf2 inh, A549 viability, ERG Ets-DNA blk)
CCOc1ccccc1CNCCc1c[nH]c2ccccc12	12-LOX inh inconclusive (no result: Nrf2 ARE act, Nrf2 inh, A549 viability, ERG Ets-DNA blk)
COc1ccc(CNCCc2ccc(Cl)cc2)cc1	12-LOX inh inconclusive (no result: Nrf2 ARE act, Nrf2 inh, A549 viability, ERG Ets-DNA blk)
Cc1ccc([C@H]2CN(C(=O)c3cc(C(C)C)on3)[C@@H]3C4CCN(CC4)[C@H]23)cc1	none (no result: Nrf2 ARE act, Nrf2 inh, A549 viability, ERG Ets-DNA blk, LDHA inh)
NCC(=O)c1ccc(Cl)c(Cl)c1	12-LOX inh inconclusive, LDHA inh -31 (no result: Nrf2 ARE act, Nrf2 inh, A549 viability, ERG Ets-DNA blk)
CN(C)C(CSS(=O)(=O)c1ccccc1)CSS(=O)(=O)c1ccccc1	12-LOX inh 0.71µM (no result: Nrf2 ARE act, Nrf2 inh, A549 viability, ERG Ets-DNA blk)
CC12CC[C@H]3[C@@H](CCC4(O)C[C@H](O)CCC34/C=N/NC(=O)c3ccccc3O)C1(O)CCC2C1=CC(=O)OC1 (stereo partly drawn)	Nrf2 inh inconclusive
O=C(NCc1ccccc1)[C@H]1CN2CCC1C[C@@H]2Cn1cc(CC2CCCCC2)nn1 (stereo partly drawn)	none (no result: Nrf2 ARE act, Nrf2 inh, A549 viability, ERG Ets-DNA blk, LDHA inh)
O=c1[nH]c(=O)n(-c2ccccc2)c(O)c1/C=C1/C(c2ccccc2)=Nc2ccccc21	12-LOX inh inconclusive
C#CCCC[C@@H]1OC(=O)CNC(=O)C([C@@H](C)CC)NC(=O)[C@@H]2CCCN2C(=O)C([C@@H](C)CC)OC(=O)[C@H](Cc2ccccc2)N(C)C(=O)[C@H](C(C)C)NC(=O)C1(C)C (stereo partly drawn)	none (no result: Nrf2 inh, A549 viability, ERG Ets-DNA blk)
COc1cc(CN2CCN(C(=O)COc3ccc4ccccc4c3)CC2)cc(OC)c1O	12-LOX inh 1.6µM (no result: Nrf2 ARE act, Nrf2 inh, A549 viability, ERG Ets-DNA blk)
O=C(O)CC[n+]1ccc(-c2cc[n+](CCC(=O)O)cc2)cc1	12-LOX inh 14µM (no result: Nrf2 ARE act, Nrf2 inh, A549 viability, ERG Ets-DNA blk)
COc1cc2c(cc1-c1ccc(O)c(F)c1)NC(=O)C21CCN(C(C)=O)CC1	none (no result: Nrf2 ARE act, Nrf2 inh, A549 viability, ERG Ets-DNA blk, LDHA inh)
O=C1NC(=O)N(Cc2ccccc2)C(=O)C1Cc1ccccc1 (stereo not drawn)	12-LOX inh inconclusive
O=C(Cc1ccccc1)N1CCN(CCCc2ccccc2)CC1	12-LOX inh 0.89µM, LDHA inh inconclusive
COc1ccc(C2=NCC(=O)N(CC(=O)Nc3ccc(F)cc3F)c3sc4c(c32)CCC4)cc1	none (no result: Nrf2 ARE act, Nrf2 inh, A549 viability, ERG Ets-DNA blk)
COc1ccc(CNCCc2c[nH]c3ccccc23)cc1	12-LOX inh 0.63µM (no result: Nrf2 ARE act, Nrf2 inh, A549 viability, ERG Ets-DNA blk)
COC(=O)C1=C(c2ccc(-c3ccccc3)c(F)c2)C[C@@H]2CC[C@H]1N2C(=O)NCCOc1ccc(OC)cc1	Nrf2 inh 16µM
NC(=S)c1cn(C2OC(CO)C(O)C2O)c2ncnc(N)c12 (stereo not drawn)	Nrf2 inh inconclusive, A549 viability inconclusive
CCc1ccc(CNCCc2ccc(OC)cc2)cc1	12-LOX inh 2.5µM (no result: Nrf2 ARE act, Nrf2 inh, A549 viability, ERG Ets-DNA blk)
O=C(c1cccs1)C1CCCN(Cc2cc3n(n2)CCNC3)C1 (stereo not drawn)	none (no result: Nrf2 ARE act, Nrf2 inh, A549 viability, ERG Ets-DNA blk, LDHA inh)
CN(Cc1ccccc1)C(=O)Cn1c(=O)oc2cc(S(=O)(=O)NCc3ccccc3)ccc21	Nrf2 inh 18µM
O=C1NC(=S)NC(=O)C1C/C=C/c1ccccc1	12-LOX inh 4µM (no result: ERG Ets-DNA blk)
O=C1NC(=O)N(Cc2ccco2)C(=O)/C1=C/c1ccc(-c2cccc([N+](=O)[O-])c2)o1	none (no result: 12-LOX inh)
COC(=O)C1=C(c2ccc3ccccc3c2)C[C@@H]2CC[C@H]1N2C(=O)NCc1ccc(C(F)(F)F)cc1	Nrf2 inh 23µM
Cc1nc(-c2ccc(N(C)C)cc2)cc([C@H]2CN3CC[C@H]2C[C@@H]3COC(=O)Nc2ccc(C(C)C)cc2)n1	none (no result: Nrf2 ARE act, Nrf2 inh, A549 viability, ERG Ets-DNA blk, LDHA inh)
